Measured values published in PubChem BioAssay.
Active and inactive are the calls of the source.

Legend:
[1] = small molecules captured by biotinylated probe aFSTL3 – biochemical, small-molecule microarray, fluorescence 635/667, stem cell growth factor project, primary screen (AID 1064); conditions: higher = more signal;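 further: measures binding of the biotinylated anti-FSTL3 antibody to printed compounds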
[2] = binders from COS7 lysate, DM2A8 probe, primary screen, torsin A project, cell lysate, small-molecule microarray, fluorescence 635/667 (AID 1065); conditions: higher = more signal, COS7 lysate expressing mutant human TOR1A
[3] = small molecules captured by biotinylated probe aFGF2 – biochemical, small-molecule microarray, fluorescence 635/667, stem cell growth factor project, primary screen (AID 1067); conditions: higher = more signal;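 further: measures binding of biotinylated aFGF2 protein to printed compounds on slides; z-score merges feature fluorescence and signal-to-noise across triplicate slides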
[4] = small molecules captured by biotinylated probe aFGF10 – biochemical, small-molecule microarray, fluorescence 635/667, stem cell growth factor project, primary screen (AID 1071); conditions: higher = more signal;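 further: score merges 667 nm spot intensity and signal to noise from triplicate slides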
[5] = molecular target: Neurogenic locus notch homolog protein 2 (Homo sapiens) (UniProt Q04721); test: small molecules binding Notch2 protein – biochemical, small-molecule microarray, 635 nm fluorescence, stem cell growth factors, primary screen (AID 1073); conditions: higher = more signal
[6] = molecular target: Pro-neuregulin-1, membrane-bound isoform (Homo sapiens) (UniProt Q02297); test: small molecules binding neuregulin-1 protein – biochemical, small-molecule microarray, fluorescence 635/667, psychiatric disease protein project, primary screen (AID 1075); conditions: NRG1 binding, 635 nm fluorescence, higher = more signal;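 further: score combines 667 nm spot fluorescence with signal to noise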
[7] = test system: Neuregulin-1 EGF-like domain; test: small molecules binding NRG1 EGF domain – biochemical, small-molecule microarray, 635 nm fluorescence, primary screen (AID 1081); conditions: higher = more signal;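 further: binding of the protein to compounds printed on small-molecule microarray slides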
[8] = FRG1 expression reporter modulators in myotubes – cell-based, C2C12 myotubes, firefly/Renilla luciferase, luminescence, FRG1 inhibition for FSHD, primary screen (AID 1084); conditions: FRG1 promoter luciferase, higher = more signal, called active from +8 up or from −8 down
[9] = small molecules captured by biotinylated probe aFST – biochemical, small-molecule microarray, fluorescence 635/667, stem cell growth factor project, primary screen (AID 1086); conditions: higher = more signal;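 further: score merges 667 nm fluorescence with signal-to-noise of each printed compound spot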
[10] = binders of probe aHhip on microarray, primary screen, stem cell growth factor project, biochemical, small-molecule microarray, fluorescence 635/667 (AID 1087); conditions: higher = more signal;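 further: score merges spot fluorescence at 667nm with spot signal to noise ratio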

Sequence of Pro-neuregulin-1, membrane-bound isoform (Homo sapiens) (Q02297 whole entry, looked up, the tested form may be a part, canonical isoform): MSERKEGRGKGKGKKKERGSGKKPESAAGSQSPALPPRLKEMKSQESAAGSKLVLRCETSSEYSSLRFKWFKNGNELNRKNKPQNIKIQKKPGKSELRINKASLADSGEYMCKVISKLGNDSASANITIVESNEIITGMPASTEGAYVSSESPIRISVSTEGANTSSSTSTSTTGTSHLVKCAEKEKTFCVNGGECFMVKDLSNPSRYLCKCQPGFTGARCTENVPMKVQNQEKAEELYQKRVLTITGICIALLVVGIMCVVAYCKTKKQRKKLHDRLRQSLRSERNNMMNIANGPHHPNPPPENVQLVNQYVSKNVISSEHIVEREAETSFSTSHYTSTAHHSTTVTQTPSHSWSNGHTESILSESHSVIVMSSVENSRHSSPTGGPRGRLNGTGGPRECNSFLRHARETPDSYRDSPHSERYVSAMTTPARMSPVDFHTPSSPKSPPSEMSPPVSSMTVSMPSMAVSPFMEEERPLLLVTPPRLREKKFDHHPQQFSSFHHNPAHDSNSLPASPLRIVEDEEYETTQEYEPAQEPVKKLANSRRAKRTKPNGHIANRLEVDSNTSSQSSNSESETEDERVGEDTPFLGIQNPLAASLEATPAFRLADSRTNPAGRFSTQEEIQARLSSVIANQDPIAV
Sequence of Neurogenic locus notch homolog protein 2 (Homo sapiens) (Q04721 whole entry, looked up, canonical isoform): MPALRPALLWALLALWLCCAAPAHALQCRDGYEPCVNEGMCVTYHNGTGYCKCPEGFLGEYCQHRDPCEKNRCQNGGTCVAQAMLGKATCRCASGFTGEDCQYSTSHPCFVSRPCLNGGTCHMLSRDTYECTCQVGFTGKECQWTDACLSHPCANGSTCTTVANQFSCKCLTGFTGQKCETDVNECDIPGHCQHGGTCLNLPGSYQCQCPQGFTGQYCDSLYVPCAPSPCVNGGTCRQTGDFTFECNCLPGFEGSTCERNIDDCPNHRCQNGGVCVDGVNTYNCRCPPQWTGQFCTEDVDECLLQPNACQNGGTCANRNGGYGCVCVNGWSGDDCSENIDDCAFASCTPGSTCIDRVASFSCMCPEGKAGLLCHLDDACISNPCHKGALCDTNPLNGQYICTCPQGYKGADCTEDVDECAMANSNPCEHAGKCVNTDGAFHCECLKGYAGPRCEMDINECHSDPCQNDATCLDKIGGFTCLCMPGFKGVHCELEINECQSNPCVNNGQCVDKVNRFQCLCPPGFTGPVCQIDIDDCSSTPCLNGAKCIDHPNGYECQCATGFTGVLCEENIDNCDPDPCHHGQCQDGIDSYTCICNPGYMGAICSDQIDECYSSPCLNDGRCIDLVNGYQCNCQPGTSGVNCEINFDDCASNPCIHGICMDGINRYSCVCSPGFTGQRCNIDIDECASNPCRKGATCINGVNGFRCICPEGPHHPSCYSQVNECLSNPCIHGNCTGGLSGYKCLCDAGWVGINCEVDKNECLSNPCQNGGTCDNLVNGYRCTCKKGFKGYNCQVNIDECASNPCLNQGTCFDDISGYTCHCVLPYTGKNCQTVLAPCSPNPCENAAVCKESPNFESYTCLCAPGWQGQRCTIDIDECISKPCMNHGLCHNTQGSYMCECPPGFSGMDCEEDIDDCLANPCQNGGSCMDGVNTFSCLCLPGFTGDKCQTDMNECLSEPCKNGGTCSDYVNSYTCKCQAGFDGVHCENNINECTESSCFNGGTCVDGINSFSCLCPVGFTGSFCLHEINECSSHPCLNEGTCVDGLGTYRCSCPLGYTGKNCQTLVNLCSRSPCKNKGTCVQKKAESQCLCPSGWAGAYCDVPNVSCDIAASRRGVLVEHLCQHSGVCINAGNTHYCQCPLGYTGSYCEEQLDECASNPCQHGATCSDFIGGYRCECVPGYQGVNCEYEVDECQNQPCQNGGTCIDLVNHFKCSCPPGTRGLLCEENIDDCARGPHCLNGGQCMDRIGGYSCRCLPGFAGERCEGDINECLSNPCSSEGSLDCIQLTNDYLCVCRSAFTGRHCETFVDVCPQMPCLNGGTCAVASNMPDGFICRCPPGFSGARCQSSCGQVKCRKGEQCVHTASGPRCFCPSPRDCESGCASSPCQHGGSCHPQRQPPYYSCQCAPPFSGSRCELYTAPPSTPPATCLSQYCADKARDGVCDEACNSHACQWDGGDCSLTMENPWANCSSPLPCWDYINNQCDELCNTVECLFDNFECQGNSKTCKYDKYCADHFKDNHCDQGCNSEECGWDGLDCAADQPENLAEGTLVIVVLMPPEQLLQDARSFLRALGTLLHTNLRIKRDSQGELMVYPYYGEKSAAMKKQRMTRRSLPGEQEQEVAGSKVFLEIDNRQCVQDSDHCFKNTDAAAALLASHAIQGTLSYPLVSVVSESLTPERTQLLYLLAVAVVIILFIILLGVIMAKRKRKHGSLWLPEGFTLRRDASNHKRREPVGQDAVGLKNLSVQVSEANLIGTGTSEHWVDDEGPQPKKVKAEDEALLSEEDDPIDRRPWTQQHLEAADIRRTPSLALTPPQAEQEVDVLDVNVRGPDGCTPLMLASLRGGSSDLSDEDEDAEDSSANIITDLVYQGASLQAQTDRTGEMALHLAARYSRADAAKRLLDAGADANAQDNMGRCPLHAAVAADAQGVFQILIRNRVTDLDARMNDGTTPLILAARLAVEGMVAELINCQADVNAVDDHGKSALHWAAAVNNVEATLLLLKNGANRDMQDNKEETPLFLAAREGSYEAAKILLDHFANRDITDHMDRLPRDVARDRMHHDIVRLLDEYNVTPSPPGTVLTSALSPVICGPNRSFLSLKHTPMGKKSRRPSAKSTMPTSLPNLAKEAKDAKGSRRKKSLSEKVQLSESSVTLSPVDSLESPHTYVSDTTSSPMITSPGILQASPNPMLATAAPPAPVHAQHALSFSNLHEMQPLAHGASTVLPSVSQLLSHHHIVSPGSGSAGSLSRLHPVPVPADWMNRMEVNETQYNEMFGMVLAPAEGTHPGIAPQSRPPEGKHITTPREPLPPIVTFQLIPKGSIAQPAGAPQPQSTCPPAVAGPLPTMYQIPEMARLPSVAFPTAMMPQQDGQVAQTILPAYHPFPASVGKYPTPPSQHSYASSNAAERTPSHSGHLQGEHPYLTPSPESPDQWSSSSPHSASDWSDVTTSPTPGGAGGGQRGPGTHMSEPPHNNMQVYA

Row | SMILES | composite z-score [1] | composite z-score [2] | composite z-score [3] | composite z-score [4] | composite z-score [5] | composite z-score [6] | composite z-score [7] | z-score [8] | composite z-score [9] | composite z-score [10]
1 | CC(C)C(CO)N1C(=O)[C@@H]2C3C(=O)OCCC/C=C\[C@H]3OC23C=CCN(c2ccc4ccccc4c2)C(=O)[C@@H]13 (stereo not given in full) | -0.08 | -0.623 | -0.076 | -0.12 | -1 | 0.99 | 1.48 | 0.759 (inactive) | -0.412 | 0.176
2 | CCOC(=O)C[C@H]1[C@H](OC(=O)c2cc3ccccc3oc2=O)[C@@H](NC(=O)CC(C)C)c2cc(OCCCO)ccc2N1C(=O)c1ccc2ccccc2n1 | -0.444 | 0.304 | -0.132 | 0.945 | 1.09 | 0.594 | 1.1 | 0.159 (inactive) | 0.252 | -0.199
3 | C=CCC(OC(C)=O)[C@@H]1[C@@H](N(Cc2ccc(-c3cccc(C(F)(F)F)c3)o2)C(=O)Cc2ccc(OC)cc2)c2cc(OCCCO)ccc2N1C(=O)c1ccc(-c2ccccc2)cc1 (stereo not given in full) | -0.124 | 0.004 | -0.0796 | 0.0554 | -0.57 | 0.168 | 0.0604 | -0.461 (inactive) | 0.214 | 0.382
4 | COc1cc2c(cc1O)C(c1cccs1)N(Cc1cc3c(cc1Br)OCO3)CC2 (stereo not given) | -0.0508 | 0.58 | 0.0797 | 1.3 | 1.56 | 2.08 | 1.45 | 0.364 (inactive) | 1.23 | 0.0881
5 | CCCN1C(=O)[C@]2(Cc3ccccc31)N=C(c1ccc(OCCCO)cc1)O[C@@H]2c1ccccc1 | 0.552 | 0.176 | 0.0732 | -0.139 | 0.118 | 1.3 | 1.23 | -1.9 (inactive) | 0.311 | 0.22
6 | NC(=O)NCC#Cc1ccc2c(c1)[C@]1(C(=O)N2)[C@H](C(=O)N2CCN(c3ncccn3)CC2)[C@H]2C(=O)O[C@H](c3ccccc3)[C@H](c3ccccc3)N2[C@@H]1c1ccc(O)cc1 | -0.141 | 0.143 | -0.0328 | 0.861 | 1.17 | 0.575 | 0.664 | 0.234 (inactive) | 1.1 | 0.141
7 | CCOC(=O)C[C@H]1[C@H](OC(=O)Cc2ccc3c(c2)OCO3)[C@@H](NC(=O)C2CCCCC2)c2cc(OCCCO)ccc2N1C(=O)c1ccccc1 | 0.0113 | -0.155 | -0.112 | 0.117 | 0.0925 | -0.127 | 0.65 | -1.14 (inactive) | -0.0611 | -0.0994
8 | CCCCCCCCCCC(O)C1C=CC2C(=O)N(c3ccccc3)C(=O)C2N1Nc1ccc(C#N)cc1 (stereo not given) | 0.356 | 0.179 | -0.0262 | 0.696 | 1.18 | 1.73 | 0.98 | 1.05 (inactive) | 0.647 | 0.0626
9 | Cn1cccc1C(O)C1C=CC2C(=O)N(c3ccccc3)C(=O)C2N1Nc1ccccc1 (stereo not given) | -0.236 | 0.401 | 0.137 | 0.925 | 1.71 | 1.91 | 1.17 | 0.687 (inactive) | 0.706 | -0.136
10 | O=C1NC(=O)C2C1C=CC(C(O)c1ccco1)N2Nc1ccc(Cl)cc1Cl (stereo not given) | 0.388 | -0.13 | -0.0375 | -0.0728 | 0.42 | 0.825 | 1.24 | 1.62 (inactive) | 0.549 | -0.126
11 | CCOC(=O)C1=CC[C@@H](c2ccccc2)N(S(=O)(=O)c2ccc(C)cc2)[C@H]1c1ccccc1 | 0.322 | 0.13 | -0.0073 | 0.296 | 1.37 | 0.334 | 0.628 | -2.4 (inactive) | 0.77 | -0.265
12 | CCCCCC1=C2CNC(C)(C(=O)OC)C=C2C(C)C1=O (stereo not given) | 0.59 | -0.414 | -0.0676 | 0.0477 | 0.363 | 1.07 | 0.972 | 1.78 (inactive) | 0.0861 | 0.376
13 | CCOC(=O)C[C@H]1[C@H](OC(=O)Cc2ccc3c(c2)OCO3)[C@@H](NC(=O)c2ccc3ccccc3n2)c2cc(OCCCO)ccc2N1C(=O)c1ccccc1 | -0.0059 | 0.111 | 0.051 | 0.202 | 0.64 | 0.405 | -0.111 | 1.15 (inactive) | 0.23 | -0.069
14 | CC1CC/C=C\[C@H]2OC34C=CCN(C(C)C)C(=O)[C@H]3N(CCO)C(=O)[C@@H]4C2C(=O)O1 (stereo not given in full) | 0.689 | 0.987 | -0.159 | -0.228 | -1.19 | 1.08 | 1.23 | 0.0746 (inactive) | -0.662 | -0.134
15 | CN(C)C(=O)[C@@]1(Cc2ccccc2CN=[N+]=[N-])N=C(c2ccc(OCCCO)cc2)O[C@H]1c1ccccc1N=[N+]=[N-] | 0.388 | 0.021 | 0.0362 | 1.2 | 1.55 | 1.88 | 1.25 | -1.34 (inactive) | 1.44 | 0.0071
16 | Cc1ccccc1C(O)C1C=CC2C(=O)NC(=O)C2N1Nc1ccccn1 (stereo not given) | 0.888 | 0.127 | -0.129 | 0.0133 | 0.135 | 0.401 | -0.0441 | 1.08 (inactive) | -0.0817 | -0.134
17 | CC[C@@H]1O[Si](C(C)C)(C(C)C)c2c1cc(-c1cc(C)c(OC)c(C)c1)nc2-c1ccc(Oc2ccccc2)cc1 | -0.119 | -0.259 | -0.0881 | -0.0323 | 0.0131 | 0.437 | -0.595 | 0.838 (inactive) | -0.0965 | 0.0808
18 | CC(C)NC(=O)[C@@]1(C)c2ccccc2C(=O)N(Cc2ccc(OC(F)(F)F)cc2)[C@H]1c1ccc(CO)cc1 | 1.95 | -1.63 | -0.167 | -0.546 | -1.25 | 0.628 | 0.865 | -3.14 (inactive) | -0.55 | -0.28
19 | COCCOC(=O)N1C(=O)[C@@]2(c3cc(C#CCNC(N)=O)ccc31)[C@H](C(N)=O)[C@H]1C(=O)O[C@H](c3ccccc3)[C@H](c3ccccc3)N1[C@@H]2c1ccccc1OCCO | -0.0102 | 0.176 | -0.0381 | 0.43 | 1.23 | 0.667 | 0.46 | 1.94 (inactive) | 0.931 | 0.107
20 | [N-]=[N+]=NCc1ccccc1[C@@H]1OC(c2ccc(OCCCO)cc2)=N[C@]1(CCS(=O)(=O)c1ccccc1)C(=O)O | 0.561 | -0.0845 | 0.0116 | 0.396 | 0.797 | 1.92 | 0.733 | 5.28 (inactive) | 0.641 | -0.0994
21 | CC(CO)N1C(=O)[C@@H]2[C@H]3C(=O)OCC=C[C@H]3OC23C=CCN(Cn2nnc4ccccc42)C(=O)[C@@H]13 (stereo not given in full) | 0.12 | -0.699 | -0.207 | -0.729 | -1 | 1.88 | 0.694 | 0.246 (inactive) | -0.391 | -0.0994
22 | C=CCOC(=O)[C@@]1(Cc2ccccc2)C[C@H]2CO[C@H](c3ccc(OC)cc3)N2C1=O | -0.442 | 0.366 | -0.12 | 0.252 | 0.0925 | -0.294 | 0.209 | -1.33 (inactive) | -0.135 | 0.0373
23 | COC(=O)c1c(CC[C@@H](CO)NC(=O)N2CCC[C@H]2Cn2cc(C3(O)CCCCC3)nn2)oc(C(C)=O)c1C(=O)OC | -0.522 | 0.831 | -0.142 | 0.439 | 0.495 | 1.11 | 1.19 | -0.199 (inactive) | 0.0512 | -0.201
24 | COc1cc(NN2C(C(O)c3cc(OC)c(OC)c(OC)c3)C=CC3C(=O)N(C)C(=O)C32)cc(OC)c1OC (stereo not given) | -0.0324 | 0.427 | -0.0613 | 0.899 | 1.34 | 1.98 | 1.23 | 0.78 (inactive) | 0.572 | 0.12
25 | C=CCN1Cc2ccccc2[C@@H]2OC(c3ccc(OCCCO)cc3)=N[C@]2(CC=C)C1=O | 1.41 | 0.629 | 0.32 | 0.0911 | 0.848 | 0.955 | 1.06 | -0.479 (inactive) | 2.47 | -0.159
26 | CN(C)C(=O)[C@]1(Cc2ccccc2CN=[N+]=[N-])N=C(c2ccc(OCCCO)cc2)O[C@@H]1c1ccccc1 | 0.168 | -0.242 | 0.0577 | 0.863 | 0.666 | 1.62 | 0.96 | -3.49 (inactive) | 0.694 | -0.0618
